The values that follow come from PubChem BioAssay (NCATS).

A short description of assay [1]: Quantitative High-Throughput drug screen in 47 multiple myeloma cell lines against the NCATS MIPE library collection: KMS34_JCRB cell viability assay (AID 1918985). Note: nearly all actives have a fitted effect of over 40% in size. Note: potency is the fitted concentration of half-maximal effect. The procedure, abridged:
(§1)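 500 cells/well per myeloma line exposed to pinned MIPE 4.0 compounds for 48 h at 37 °C, 5% CO2. Viability read as ATP by CellTiter-Glo luminescence, normalised to DMSO-only (100%) and media-only (0%) wells.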

The nature of assay [2]: Quantitative High-Throughput drug screen in 47 multiple myeloma cell lines against the NCATS MIPE library collection: OCIMY5_PLB cell viability assay (AID 1918988). Note: potency is the fitted concentration of half-maximal effect; nearly all actives have a fitted effect of over 65% in size. Put shortly: as §1
The nature of assay [3]: Quantitative High-Throughput drug screen in 47 multiple myeloma cell lines against the NCATS MIPE library collection: OPM1_PLB cell viability assay (AID 1918989). Note: nearly all actives have a fitted effect of over 40% in size. Note: potency is the fitted concentration of half-maximal effect. The procedure, abridged:
as §1

The nature of assay [4]: Quantitative High-Throughput drug screen in 47 multiple myeloma cell lines against the NCATS MIPE library collection: U266_ATCC cell viability assay (AID 1919864). Note: nearly all actives have a fitted effect of over 35% in size. Note: potency is the fitted concentration of half-maximal effect. The procedure, abridged: as §1
The nature of assay [5]: Quantitative High-Throughput drug screen in 47 multiple myeloma cell lines against the NCATS MIPE library collection: XG1_PLB cell viability assay (AID 1919866). Note: nearly all actives have a fitted effect of over 35% in size. Note: potency is the fitted concentration of half-maximal effect. The procedure, abridged:
as §1

Assay [6] is described as follows: Quantitative High-Throughput drug screen in 47 multiple myeloma cell lines against the NCATS MIPE library collection: PE2_PLB cell viability assay (AID 1919869). Note: nearly all actives have a fitted effect of over 35% in size. Note: potency is the fitted concentration of half-maximal effect. The procedure, abridged: as §1
Assay [7] in a line: Quantitative High-Throughput drug screen in 47 multiple myeloma cell lines against the NCATS MIPE library collection: RPMI8226_ATCC cell viability assay (AID 1919871). Note: nearly all actives have a fitted effect of over 30% in size. Note: potency is the fitted concentration of half-maximal effect. Put shortly:
as §1

Assay [8] is described as follows: Quantitative High-Throughput drug screen in 47 multiple myeloma cell lines against the NCATS MIPE library collection: KMS11_JCRBsus cell viability assay (AID 1919873). Note: nearly all actives have a fitted effect of over 50% in size. Note: potency is the fitted concentration of half-maximal effect. Put shortly: as §1
The nature of assay [9]: Quantitative High-Throughput drug screen in 47 multiple myeloma cell lines against the NCATS MIPE library collection: KMS28BM_JCRB cell viability assay (AID 1919874). Note: nearly all actives have a fitted effect of over 35% in size. Note: potency is the fitted concentration of half-maximal effect. The procedure, abridged:
as §1

The nature of assay [10]: qHTS drug screen for cell cycle checkpoint inhibitors in PARPi-resistant BRCA-mutant ovarian cancer cell lines. (AID 1963452; calls by dose curve). As to conditions: PEO1/OlaR viability, CellTiter-Glo luminescence, 96 h, stronger effect = lower value. Put shortly:
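PEO1, PEO4 and PEO1/OlaR ovarian cancer cells, 600 per well, exposed 96 h at 37C to a dilution series. Viability read by CellTiter-Glo luminescence, normalized to DMSO and empty wells; activity summarized as Z-AUC.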
A general note: Quantitative high-throughput screening tests each substance at several concentrations.

Assay [11] is described as follows: Quantitative High-Throughput drug screen in 47 multiple myeloma cell lines against the NCATS MIPE library collection: SKMM1_PLB cell viability assay (AID 1919863). Note: nearly all actives have a fitted effect of over 35% in size. Note: potency is the fitted concentration of half-maximal effect. Particulars: SKMM1 myeloma viability, CellTiter-Glo ATP, 48 h; viability: stronger effect = lower value. Put shortly:
as §1

Assay [12] can be described thus: Quantitative High-Throughput drug screen in 47 multiple myeloma cell lines against the NCATS MIPE library collection: XG6_PLB cell viability assay (AID 1919865). Note: nearly all actives have a fitted effect of over 40% in size. Note: potency is the fitted concentration of half-maximal effect. Put shortly:
as §1

A short description of assay [13]: Quantitative High-Throughput drug screen in 47 multiple myeloma cell lines against the NCATS MIPE library collection: UTMC2_PLB cell viability assay (AID 1919868). Note: nearly all actives have a fitted effect of over 55% in size. Note: potency is the fitted concentration of half-maximal effect. As to conditions: CellTiter-Glo ATP luminescence, 48 h; viability (% of DMSO control): at 45.8 µM (top of the series) unless noted. Put shortly: as §1
The nature of assay [14]: Quantitative High-Throughput drug screen in 47 multiple myeloma cell lines against the NCATS MIPE library collection: PCM6_Riken cell viability assay (AID 1919870). Note: nearly all actives have a fitted effect of over 30% in size. Put shortly: as §1
Assay [15] in a line: Quantitative High-Throughput drug screen in 47 multiple myeloma cell lines against the NCATS MIPE library collection: OPM2_DSMZ cell viability assay (AID 1919872). Note: nearly all actives have a fitted effect of over 30% in size. Note: potency is the fitted concentration of half-maximal effect. The procedure, abridged:
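CellTiter-Glo luminescence (ATP) after 48 h compound exposure, 37C/5% CO2; 500 cells/well; MIPE 4.0 approved/investigational drugs pinned in; DMSO = 100%, media only = 0% viability.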

Assay [16] in a line: qHTS for identification of novel therapeutic agents for treatment of microphthalmiaassociated transcription factor (MiT) renal cell carcinoma (RCC) (AID 1963991).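 Note: curves scaled with 100% = DMSO viability and 0% = empty wells.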 Particulars: CellTiter-Glo, 48 h, stronger effect = lower value. Put shortly:
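UOK109/UOK124/UOK145 (TFE3 fusions, three partners); 500 cells/well; MIPE v4.0, 1912 cpds, 11 conc.; 48 h, 37 C; CellTiter-Glo, 15 min RT; lum. Norm.: DMSO 100%, empty 0%.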

A short description of assay [17]: Quantitative High-Throughput drug screen in 47 multiple myeloma cell lines against the NCATS MIPE library collection: OCIMY7_PLB cell viability assay (AID 1918987). Note: potency is the fitted concentration of half-maximal effect; nearly all actives have a fitted effect of over 65% in size. The procedure, abridged: as §1
Assay [18] is described as follows: Quantitative High-Throughput drug screen in 47 multiple myeloma cell lines against the NCATS MIPE library collection: VP6_DJ cell viability assay (AID 1919867). Note: potency is the fitted concentration of half-maximal effect; nearly all actives have a fitted effect of over 40% in size. The procedure, abridged:
as §1

Assay [19] can be described thus: qHTS profiling for inhibitors of Plasmodium falciparum proliferation (AID 504749).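 Note: 0% = DMSO vehicle and full inhibition = artemisinin control; nearly all actives have a fitted effect of over 60% in size.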 Particulars: P. falciparum in erythrocytes, SYBR Green DNA, 72 h, at 28.7 µM (top of the series). The procedure, abridged: (§2)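 P. falciparum-infected erythrocytes (0.3% parasitemia, 2.5% hematocrit) incubated with compound 72 h at 37 C, 5% CO2. Parasite DNA detected by SYBR Green after lysis, overnight at room temperature; normalised to 0.29 uM artemisinin and DMSO.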

A further assay has as its system 3D7. Described as above. Particulars: P. falciparum in erythrocytes, SYBR Green DNA, 72 h; series mostly up to 28.7 µM. The procedure, abridged:
as §2

The mark [20] stands for this setting: measured here: PEO1 parental Z-AUC.
The mark [21] stands for this setting: TFE3-RCC UOK109 viability, measured here: UOK109 Z-AUC.
[22] abbreviates: TFE3-RCC viability, measured here: UOK124 Z-AUC.
Setting [23] is: TFE3-RCC viability, measured here: UOK145 Z-AUC.

Inconclusive results are not listed. Active and inactive are the calls of the source. Unless noted, calls come from the whole dose curve; as a rule, active = well fitted curve in the direction sought with a large enough effect; inconclusive = small, poorly fitted or top-dose-only effect, or another doubt; inactive = no such curve, though single readings can be large; an effect the other way counts as inactive or inconclusive.

With `CC(C)Nc1cc(C(F)(F)F)cc2nc(NC(=O)c3cccnc3)nn12`, the Potency result in assay [1], in assay [3], in assay [5], in [6], in assay [7] and in assay [8] was “inactive” in each case. The Potency result in assay [9] is “inactive”. The Potency in assay [2] is 8.33 µM (active); in assay [4] it was 7.43 µM (active). The Z-AUC in assay [10] is 0.923 (inactive); in [10] (setting [20]), 0.905; in assay [10] (measured here: PEO4 Z-AUC) it was 1.12.
With `CCCNC(=O)Nc1ccc(Oc2ncnc3cc(OC)c(OC)cc23)cc1Cl`, the Potency result in assay [1], in assay [3], in [12], in [5], in assay [13] and in assay [6] was “inactive” throughout. The Potency result in assay [14] and in [15] was “inactive” each time. The viability in assay [11] was 116% (inactive). The Potency in assay [7] was 0.935 µM (active). The Z-AUC in assay [10] was -0.498 (inactive); in assay [10] (setting [20]), -0.00236; in [10] (measured here: PEO4 Z-AUC), -0.53. In addition, the values for the z-score in assay [16] (setting [21]), in assay [16] (setting [22]) and in assay [16] (setting [23]) were 0.0793, -1.33 and -0.496, respectively.
On to `CC=CC1=C(C(=O)O)N2C(=O)[C@H](NC(=O)[C@H](N)c3ccc(O)cc3)[C@@H]2SC1`, for which the Potency entry in assay [1], in assay [12], in assay [5], in assay [6], in [14] and in [7] was “inactive” in each case. Moreover, the Potency result (in assay [15]; in [8]; in [9]; with 3D7) was “inactive” throughout. The Potency in [17] was 26.4 µM (active); in [18] it was 2.96 µM (active). Further, the viability in [11] was 117% (inactive). The results for the activity, negative = inhibition in [19] (parasite line A) and in [19] (parasite line B) were -3.61% (inactive) and -5.72% (inactive), respectively.
Take `CC(C)(O)CCc1ccc(OCc2cc(-c3cccc(OC(F)F)c3)c3ncccc3c2)cc1`: the Potency entry in assay [1], in assay [3], in assay [6], in assay [14], in assay [15] and in assay [8] was “inactive” each time. Further, the Potency result in assay [9] is “inactive”. For the same molecule, the viability in [11] was 123% (inactive). In addition, the Potency in assay [12] was 20.9 µM (active). The Z-AUC in assay [10] is -0.38 (inactive); in assay [10] (setting [20]), 0.116; in [10] (measured here: PEO4 Z-AUC), 0.147. The values for the z-score in assay [16] (setting [21]), in assay [16] (setting [22]) and in assay [16] (setting [23]) were 0.14, 0.328 and 0.0594, respectively.
With `CC(C)(C)c1cc(C(C)(C)C)c(NC(=O)c2c[nH]c3ccccc3c2=O)cc1O`, the Potency result in [1], in assay [3], in [4], in assay [12], in [13] and in [6] was “inactive” each time. Besides, the Potency result in assay [7], in assay [15], in assay [8] and in assay [9] was “inactive” each time. For the same molecule, the viability in [11] is 97.5% (inactive). The Z-AUC in assay [10] was 1.31 (inactive); in [10] (setting [20]) it was 1.35; in [10] (measured here: PEO4 Z-AUC), 0.966. The z-score in assay [16] (setting [21]) stood at 0.938; in assay [16] (setting [22]) it was 0.941; in [16] (setting [23]), 0.665.
With `CC(C)=CCCC(C)=CCCC(C)=CCSc1ccccc1C(=O)O`, the Potency in [1] is 1.32 µM (active); in assay [2] it was 1.48 µM (active); in [3], 14.8 µM (active); in [11], 2.64 µM (active); in assay [4], 0.372 µM (active); in assay [5], 0.662 µM (active). Besides, the Potency in [18] was 1.87 µM (active); in assay [13], 1.18 µM (active); in assay [6], 2.35 µM (active); in assay [15] it was 4.18 µM (active); in [8] it was 0.209 µM (active); in [9], 5.9 µM (active).

As a reminder, the viability is a read-out of living cells in per cent, often relative to untreated cells.
